# Compound activity: PubChem, National Center for Advancing Translational Sciences (NCATS)
# Shiga toxin inh = Shiga toxin inhibition; 9.2% of 290,000 active; Vero cells, Shiga toxin protein synthesis inhibition reporter; AID 2315; inhibition, % at 38.7 µM; in the data active = inhibition mostly above about 28%, no sharp cut-off; inactive = mostly below about 43%; also: 0% is about no effect
# Pf growth 48h = inhibits P. falciparum growth in the first generation, 48 h | 5.9% of 310,000 active | P. falciparum luciferase growth in erythrocytes, 48 h | Potency, µM (titrated, usually from 28.7 µM), without a hit: at the top dose activity change, negative = inhibition, actives largely listed as inhibitors | AID 504832; also: potency is read from the fitted curve at half-maximal effect; % is scaled to controls: 0 for no effect and ±100 for the full control effect
#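 Firefly luciferase activity from engineered P. falciparum reports growth; inhibitors lower the luminescent signal. Cultures contained 2% hematocrit erythrocytes at 0.1% final parasitemia.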
# Pf growth 96h = P. falciparum growth inhibition at 96 hour, primary screen for plastid delayed-death inhibitors; P. falciparum luciferase reporter growth, 96 h; Potency, µM (top dose mostly 28.7 µM), inactives show at the highest dose activity change, negative = inhibition, usual class: inhibitors; 6.9% of 320,000 active; AID 504834; also: potency is read from the fitted curve at half-maximal effect; % is scaled to controls: 0 for no effect and ±100 for the full control effect
#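 Compounds incubated with erythrocytes infected by luciferase-expressing P. falciparum (2% hematocrit, 0.05% parasitemia final) for 96 hours, 37 C in 5% CO2. Growth inhibition scored as decreased luciferase luminescence.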
# Cycloheximide cs = affects cycloheximide protein synthesis inhibition readout, counter-screen | cell reporter, cycloheximide protein synthesis inhibition counterscreen | max response, % | 12% of 300,000 active | AID 2314; in the data active = max response mostly above about 13%, no sharp cut-off; inactive = mostly below about 14%; also: read at 38.3 µM for the half of the compounds with a filed dose; 0% is about no effect
# Sm TGR block = inhibitors of Schistosoma mansoni thioredoxin glutathione reductase; Potency, µM (titrated, usually from 114 µM), for inactives: at the top dose activity change, negative = inhibition, most hits filed as inhibitors; Q962Y6; 3% of 360,000 active; purified TGR, DTNB reduction, TNB absorbance 405 nm; also: potency is read from the fitted curve at half-maximal effect; % is scaled to controls: 0 for no effect and ±100 for the full control effect; nearly all actives have a fitted effect of over 60% in size
#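 Kinetic colorimetric format: TGR-catalysed, NADPH-driven DTNB reduction monitored via TNB absorbance. Enzyme dispensed at 20 nM; compound exposure 15 min at room temperature before reaction start.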
# NS1 function inh = influenza NS1 inhibition | 0.4% of 270,000 active | Potency, µM (top dose mostly 46.1 µM), without a hit: top-dose activity, positive = more growth; calls by dose curve; also: potency is read from the fitted curve at half-maximal effect; actives are rising curves; nearly all actives have a fitted effect of over 50% in size
#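 Compounds were scored for reversing the slow growth caused by influenza A NS1 in S. cerevisiae, measured by optical density at 600 nm. Assay medium contained 2% galactose at pH 6.0; NS1-free yeast of the same strain were the positive control.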
# * marks the source's active call; other numbers are inactive results; u = inconclusive; x = no result shown; [ ] = another dose, or the depositor's remark. The list is not random: actives were taken first. Their share in the collection is about 21%. Unless noted, calls follow the shape of the dose curve; as a rule, active = well fitted curve in the direction sought with a large enough effect; inconclusive = small, poorly fitted or top-dose-only effect, or another doubt; inactive = no such curve, though single readings can be large; an effect the other way counts as inactive or inconclusive.
SMILES,Shiga toxin inh,Pf growth 48h,Pf growth 96h,Cycloheximide cs,Sm TGR block,NS1 function inh
CCCCNC(=O)c1cccc(-n2c(C)nc3cccnc32)c1,x,x,x,x,5.2%,x
COc1ccc(Cl)cc1Nc1ncnc2c1nc1n2CCCC1,x,x,x,x,0.9%,x
NS(=O)(=O)c1ccc(NC(=O)c2cc(-c3ccccc3O)n[nH]2)cc1,-1.3,u,u,-8.1,-5.2%,12.2%
CC1(OC(=O)CCc2ccccc2)C(=O)C=C2C=C(c3ccc(C#N)cc3)N(c3ccccc3)C=C2C1=O (stereo not drawn),-3.3,u,-12.6%,-8.6,0.0%,2.3%
NC(N)=NS(=O)(=O)c1ccc(NC(=S)NC(=O)c2ccncc2)cc1,2.4,9.2%,u,-5.6,20µM*,5.6%
Cc1ccc(N2C(=O)c3oc4cc(C)c(C)cc4c(=O)c3C2c2cccc(O)c2)nc1 (stereo not drawn),x,x,x,x,0.3%,x
COc1ccc(-c2cc3ccc(OCc4nn[nH]n4)cc3oc2=O)cc1OC,10.7,x,16.3%,-1.3,0.0%,-3.2%
COC(=O)CN(C)C(=O)c1ccccc1OC1CCN(S(C)(=O)=O)CC1,10.2,-35.7%,13.1µM*,5.6,11.9%,-1.6%
O=C(Cc1ccccc1)NNC(=O)c1ccc(Br)o1,2.0,28.0%,3.8%,-2.2,0.0%,6.5%
COc1ccc(S(=O)(=O)N2CCOC23CCN(S(=O)(=O)c2ccc(C)cc2)CC3)cc1,x,14.7µM*,u,x,-26.3%,x
O=C(COC(=O)CC1CCCC1)Nc1cc2c(cc1Cl)C(=O)c1ccccc1C2=O,40.9,x,176.8%,31.6*,-0.3%,-69.0%
CCCCC(=O)Nc1ccc(F)c(Cl)c1,28.8,45.8%,6.9%,16.1*,-2.2%,-36.1%
COCCn1c(=O)[nH]c(=O)c2c(C(F)(F)F)cc(-c3cccs3)nc21,-5.4,-7.7%,-5.9%,-1.1,5.9%,-2.8%
CCc1ccc(-n2nc3ccc(NC(=O)c4cc(Cl)c(OC)c(Cl)c4)cc3n2)cc1,x,x,x,x,0.8%,x
COc1cc(CN2CCN(Cc3c[nH]c4ccccc34)CC2CCO)cc(OC)c1 (stereo not drawn),-15.0,-21.5%,10.4µM*,-1.3,-2.7%,24.7%
COc1ccccc1/C=N/NC(=O)C1=NNC(c2ccccc2)(c2ccccc2)C1,13.3,7.38µM*,u,1.7,u,-5.9%
C=CCNC(=O)Nc1ccc(F)c(Cl)c1,19.0,0.0%,-13.2%,2.7,-1.1%,-8.2%
NS(=O)(=O)c1ccc(NC2=CC(=O)C(=O)c3ccccc32)cc1,-1.3,u,10.4µM*,1.8,-21.7%,0.7%
O=C(Nc1nc2ccc(Br)cc2s1)c1ccco1,x,194.4%,u,29.9*,-4.9%,-26.5%
Cc1cc(C)cc(C(=O)NCC(=O)OCC(=O)NCC(F)(F)F)c1,-5.8,21.6%,28.7%,1.2,3.0%,x
COc1ccc(-c2nnn(CC(=O)c3ccccc3)n2)cc1OC,-3.9,x,u,4.3,-7.9%,-14.5%
Cc1ccc(S(=O)(=O)NCC(=O)NCC(=O)OCC(=O)N2CC(=O)Nc3ccccc32)cc1C,-5.0,0.8%,20.2%,-3.5,-0.1%,x
S=C=Nc1cccc(C2(N3CCCCC3)CCCCC2)c1,x,2.62µM*,1.65µM*,x,u,x
CCCNC(=O)CN(C)S(=O)(=O)c1c(C)cc(C)cc1C,-1.0,7.38µM*,10.4µM*,-1.5,-20.8%,-6.8%
COc1ccc(Cc2nc3ccc(C(=O)NCc4cc(C)no4)cc3o2)cc1,65.7*,u,114.9%,56.7*,-4.5%,2.8%
SMILES,Shiga toxin inh,Pf growth 48h,Pf growth 96h,Cycloheximide cs,Sm TGR block,NS1 function inh
O=C1/C(=C/c2ccc(O)c(O)c2)Oc2cc(O)ccc21,6.4,-2.2%,-14.0%,-2.0,u,-5.0%
O=[N+]([O-])c1ccc(S(=O)(=O)N2CCN=C2SCc2ccc(F)cc2)cc1,-11.7,-7.0%,u,16.7,-15.7%,3.9%
O=C(O)CNS(=O)(=O)c1c(Cl)cccc1Cl,-7.9,7.1%,44.1%,-1.4,13.5%,2.0%
O=c1[nH]c(-c2cccnc2)nc2ccccc12,-11.5,3.1%,x,-1.5,5.0%,3.8%
Cc1c2cnn(CC(=O)N3CCN(c4ccc(F)cc4)CC3)c(=O)c2c(C)n1Cc1ccccc1F,x,x,x,x,2.7%,x
CCOc1ccc(OCC)c(NC(=O)c2cc(-c3cccs3)nc3ccccc23)c1,x,x,x,x,-9.0%,x
CCOC(=O)C1=C(O)c2ccccc2C(=O)/C1=C\c1ccc(CC)cc1,58.5*,3.29µM*,u,31.4*,4.47µM*,-39.9%
O=c1oc2ccccc2c(O)c1Cc1c(O)c2ccccc2oc1=O,x,2.8%[12.8 µM],-13.4%[12.8 µM],x,x,x
Cc1c(Nc2nc(-c3ccc(Cl)cc3)cs2)c(=O)n(-c2ccccc2)n1C,-11.4,-0.1%,13.1µM*,-2.7,-7.5%,20.6%
COc1ccc(N(CC(=O)NC2CCCC2)C(=O)c2ccc(C)s2)c(OC)c1,-2.9,u,-3.1%,2.0,-2.3%,5.2%
O=C(COC(=O)c1ccccn1)c1cccc(Br)c1,14.5,5.5%,2.8%,4.8,10.1%,5.1%
CC(=O)Nc1ccc(NC(=O)c2ccc(COc3ccc(C)cc3)o2)cc1,111.0*,0.0%,9.28µM*,19.4*,-8.4%,12.8%
Cc1cccc(C)c1NC(=O)CCC(=O)N1Cc2ccccc2Oc2ncccc21,x,x,x,x,-1.5%,x
COc1cc(NC2c3ccccc3C(=O)N2c2ccc(C)cn2)cc(OC)c1OC (stereo not drawn),117.7*,u,12.6%,48.2*,-8.8%,-3.7%
O=C(Cn1nc(Cc2cccnc2)c2ccccc2c1=O)NCc1ccc(F)cc1,-6.1,x,19.9%,-3.0,4.2%,-2.7%
O=C(Cn1ncc2c([nH]c3ccccc32)c1=O)Nc1cc(F)ccc1F,x,x,x,x,4.5%,x
Cc1[nH]n(-c2ccccc2)c(=O)c1C=NC1CCCCCC1,38.7,-5.0%,33.3%[5.75 µM],20.0*,29.9%,-3.1%
CC1(C)C2CCC1(C)C(Nc1ccccc1)C2 (stereo not drawn),-11.3,-15.0%,u,-2.6,-8.2%,3.9%
O=C(Nc1ccc(NC(=O)C2CCCCC2)nc1)c1ccco1,66.2*,-6.4%,162.2%,52.5*,-3.1%,-64.3%
CCC(=O)NCCc1nc2cc(NC(=O)c3cccs3)ccc2n1C,47.9*,289.8%,171.2%,16.9*,-0.7%,x
CS(=O)(=O)NN1C(=O)c2ccccc2NC1c1cccs1 (stereo not drawn),-9.4,-24.1%,-21.2%,-3.2,9.5%,x
Cc1cc(C)n(CC(C)NC(=O)CCc2nnc(CCc3ccccc3)o2)n1 (stereo not drawn),2.8,-11.4%,u,5.3,-5.7%,0.1%
Cc1ccc(OCc2cc(C(=O)Nc3ccccc3)oc2C)cc1,85.2*,x,3.4%,50.6*,7.5%,-63.9%
O=C(N/N=C/c1c(O)n(CCc2ccccc2)c(=O)[nH]c1=O)c1ccccc1O,28.7,1.3%,-10.7%,23.7*,-36.0%,-7.4%
C#CC[N+](C)(C)CCCCCCCCC,12.8,3.7µM*,u,8.2,-6.4%,17.9%
O=c1oc2ccc(Cl)cc2nc1/C=C(\O)c1cccs1,56.4*,u,-9.7%,61.5*,u,-42.4%
